Rab9 prom act: activators of Rab9 promoter | Potency, µM (titrated, usually from 9.22 µM), for the others: top-dose activation, negative = inhibition, hits mostly activators | hit rate 2.8% among 320,000 | AID 485297 | Huh7 Rab9 promoter-luciferase reporter, luminescence, 24 h; further: % of control where 0% means no effect; nearly all actives have a fitted effect of over 60% in size
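Huh7 cells stably carrying a Rab9 promoter-luciferase reporter, 1500 cells per well in OP-MEM I with 10% FBS, treated with compound 24 hours at 37C. Luciferase activity read by luminescence after 10 minutes with Amplite reagent.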
ELG1 genotox: induces genotoxicity in HEK293T cells with luciferase-tagged ELG1; HEK293T ELG1-luciferase reporter, luminescence, 16 h; Potency, µM (top dose mostly 46 µM), for the others: at the highest dose activity change, positive = activation, usual class: activators; hit rate 1.3% among 330,000; AID 504466; further: % of control where 0% means no effect; nearly all actives have a fitted effect of over 60% in size
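Step 1: seed 2,000 HEK293T ELG1-luciferase cells per well. Step 2: add compound or DMSO, incubate 16 hr at 37 °C. Step 3: ONE-Glo, 30 min at room temperature, read luminescence.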
p53 reactivation: mutant p53 re-activation in reporter cells; H1299 p53-A138V BP100-luciferase reporter, luminescence, 24 h; Potency, µM (doses to about 92.2 µM), without a hit: at the highest dose activity change, positive = activation, hits mostly activators; hit rate 0.063% among 320,000; AID 504706; further: % of control where 0% means no effect; nearly all actives have a fitted effect of over 45% in size
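p53-null H1299 cells stably carrying temperature-sensitive p53-A138V and a BP100-luciferase reporter were pinned with compounds (4-point, 1:5 series) and held 24 hrs at 37 deg C. Luminescence was read 10 min after detection reagent.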
FLuc counter: firefly luciferase modulation, counter-screen for miR-21 project. P08659. purified FLuc, Km substrates, luminescence inhibition. Potency, µM (titrated, usually from 57.5 µM), for inactives: at the top dose activity change, negative = inhibition, actives largely listed as inhibitors. hit rate 6.9% among 360,000;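 further: plate controls were vehicle for no effect and reference inhibitor for full effect; nearly all actives have a fitted effect of over 55% in size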
Target sequence (P08659 whole entry, looked up): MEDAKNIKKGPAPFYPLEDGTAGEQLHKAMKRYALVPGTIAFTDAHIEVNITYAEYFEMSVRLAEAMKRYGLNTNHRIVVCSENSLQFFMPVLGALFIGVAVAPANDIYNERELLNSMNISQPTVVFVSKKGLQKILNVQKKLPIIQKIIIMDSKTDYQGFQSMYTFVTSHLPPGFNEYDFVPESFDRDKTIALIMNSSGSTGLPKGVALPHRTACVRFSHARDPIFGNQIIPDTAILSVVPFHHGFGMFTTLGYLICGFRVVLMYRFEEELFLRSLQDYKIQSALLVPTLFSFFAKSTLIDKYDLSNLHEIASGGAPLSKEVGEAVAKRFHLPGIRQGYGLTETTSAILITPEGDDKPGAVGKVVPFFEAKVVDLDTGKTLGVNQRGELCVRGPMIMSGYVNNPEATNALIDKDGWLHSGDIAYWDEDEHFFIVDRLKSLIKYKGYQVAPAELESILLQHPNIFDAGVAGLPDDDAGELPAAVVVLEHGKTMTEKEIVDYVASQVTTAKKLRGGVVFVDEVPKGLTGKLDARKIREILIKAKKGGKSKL
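Biochemical qHTS of compounds, final roughly 60 µM downward over six points, against 10 nM purified firefly luciferase using Km concentrations of substrates (10 uM D-luciferin, 10 uM ATP) in Tris acetate pH 7.5 buffer; luminescence output.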
SMN2 splice up: enhancers of SMN2 splice variant expression; AID 1458; Potency, µM (doses to about 46.1 µM), inactives show top-dose activity change, positive = activation, most hits filed as activators; hit rate 2.8% among 210,000; HEK293 SMN2-luciferase splicing reporter, luminescence, 30-36 h; further: % of control where 0% means no effect; nearly all actives have a fitted effect of over 55% in size
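HEK293 cells carry an SMN2 […]–luciferase reporter in which exon 7 inclusion puts luciferase in frame. Cells were plated 10-12 h before compound addition, then incubated 30-36 h at 37C. ONE-Glo luminescence was read; sodium butyrate at 4.5 mM final served as control.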
NPC1 prom act: NPC1 promoter activation | Huh7 NPC1 promoter luciferase reporter, 24 h | Potency, µM (series often up to 9.22 µM), for the others: at the top dose activation, actives largely listed as activators | hit rate 2.4% among 320,000 | AID 485313; further: % of control where 0% means no effect; nearly all actives have a fitted effect of over 60% in size
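Cells: Huh7 expressing luciferase under the NPC1 promoter, 1500/well. Seeded 2 h, compound added, incubated 24 h at 37 °C. Luciferase reagent, 10 min ambient, then luminescence.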
* = called active by the depositor; ? = inconclusive; nt = no result shown; ! = repeats disagree; [ ] = another dose, or the depositor's remark. Compounds with a hit are over-represented: about 7.3% of the library has one in this group of screens. The call rests on the fitted dose curve; in most records, active means well fitted curve in the direction sought with a large enough effect; inconclusive means small, poorly fitted or top-dose-only effect, or another doubt; inactive means no such curve, though single readings can be large; an effect the other way counts as inactive or inconclusive. Potency means the concentration at half of the fitted maximal effect.

SMILES | Rab9 prom act | ELG1 genotox | p53 reactivation | FLuc counter | SMN2 splice up | NPC1 prom act
CN1/C(=C\C(=O)c2cccc([N+](=O)[O-])c2)Sc2ccccc21 | 2µM* | 9.2µM* | -6% | 1.3µM* | nt | 1.3µM*
CC(C)c1ccc(NC(=O)c2ccc(NS(C)(=O)=O)cc2)cc1 | 2% | 0% | 0% | 6.7µM* | -6% | 1%
COc1ccccc1N1CCN(/N=C/c2cc(OC)c(O)c(OC)c2)CC1 | 0% | 2% | -1% | ? | 27% | -2%
O=C(c1ccc2nc(N3CCOCC3)sc2c1)N1CCN(C(=O)c2ccco2)CC1 | 2% | 13% | 1% | 4% | -7% | -1%
COc1ccccc1NC(=O)N1CCN(c2cc(-c3ccccc3)nc3ncnn23)CC1 | -15% | -14% | -16% | 2% | -37% | -4%
O=C(Nc1ccc(N2CCCC2)c(Cl)c1)c1cccs1 | 0.45µM* | 2.3µM* | 3% | 2.4µM* | 2.8µM* | 0.71µM*
CN(C)S(=O)(=O)c1ccc(Cl)c(NC(=O)COC(=O)/C=C/c2cnc3ccccc3n2)c1 | 9% | 4% | 8% | 11µM* | nt | 1%
CCc1ccc(NC(=O)CN2C(C(=O)OC)=C(c3ccccc3)c3ccccc3S2(=O)=O)cc1 | nt | nt | nt | -3% | -3% | nt
Nc1ccc2oc(-c3ccccc3Cl)cc(=O)c2c1O | 4µM* | 16µM* | ? | 6.7µM* | 11µM* | 3.2µM*
C/C(=N\NC(N)=O)c1ccc(-n2ccnc2)cc1 | 1% | 6% | -7% | -1% | -3% | -5%
Cc1cc2cc(OCc3ccccc3)ccc2n1C | 3.2µM* | ? | 8% | 5.4µM* | nt | 2µM*
CC1(C)CC(/C=C/c2ccccc2)=Nc2ccccc2N1 | ? | 15% | ? | 4.3µM* | nt | ?
CNC(=O)c1ccc(Nc2nnc(-c3ccc(C)c(S(=O)(=O)NC(C)(C)C)c3)c3ccccc23)cc1 | nt | nt | nt | -5% | 5% | nt
O=C(COc1ccccc1)Nc1nc2ccccc2[nH]1 | 3.5µM* | 4.5µM* | 8% | 12µM* | ? | ?
CCNC(=O)C1CCCN(c2nn3cc(-c4ccc(C)cc4)nc3s2)C1 (centres undefined) | nt | nt | nt | 1.2µM* | nt | nt
O=C(NC1CC1)c1cc2ccccc2o1 | 11% | 11% | 4% | ? | nt | 11%
C=C(C)COc1ccc(-c2nc(N)ncc2Oc2ccccc2OC)c(O)c1 | 2% | 4% | -13% | 21µM* | -4% | 2%
CCC(C)c1ccc(NC(=O)COC(=O)CCNC(=O)c2ccco2)cc1 (centres undefined) | -3% | 3% | 13% | nt | nt | -3%
O=C(c1ccco1)N1CCN(c2nc3c(F)cc(F)cc3s2)CC1 | nt | nt | nt | 24µM* | nt | nt
CCOC(=O)CCCNC(=O)N1CCc2nc(-c3ccccc3)c3c(c2C1)CO[C@@H](C)C3 | nt | nt | nt | nt | 6%[9.22 µM] | nt
Cc1ccccc1Nc1oc(-c2ccccc2)nc1-c1cccs1 | nt | nt | nt | nt | 5% | nt
CCCCCOc1ccc(Cl)cc1CN1CCOCC1 | ? | 21µM* | ? | 15µM* | -4% | 21%
COc1cccc(CS(=O)(=O)c2nnnn2-c2ccccc2)c1 | nt | nt | nt | nt | 9% | nt
Brc1ccc(-c2noc(COc3ccc4c(c3)CCC4)n2)o1 | -2% | ? | 8% | ? | 0% | -1%
CN(C)c1ccc(/C=N/NC(=O)c2ccc(CN3CCOCC3)cc2)cc1Br | -1% | -5% | -1% | 19µM* | -38% | -13%
COc1cc(/C=C(\C#N)C(=O)c2c[nH]c3ccccc23)cc(OC)c1O | -4% | 4% | 0% | 15µM* | -46% | 0%
CCC(=O)Nc1ccc(-c2ccc(N3CCC(C)CC3)nn2)cc1 | 1.4µM* | ? | ? | 9.5µM* | nt | 2.8µM*
Cc1c(C(=O)Nc2ccccc2F)sc2nc3n(c(=O)c12)CCC3 | 2.5µM* | ? | ? | 19µM*! | nt | 2.8µM*
